Drawing on PubChem BioAssay (NCI), this text covers growth for 40 compounds.

About 83,000 compounds went through this panel and 20% of them were active in at least one assay; those are over-represented in the sample as a whole.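 Interpretation: 100, growth as untreated; towards 0, rising growth inhibition; 0, no net growth; 0 to -100, cell death. Compounds scoring below 10 were considered active.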 Calls of active or inactive are those of the source.

The subject of the test is ACHN renal. Description: NCI-60 one-dose screen, 48 h (100 = growth as untreated, 0 = no growth, -100 = all killed). Conditions: 10 µM unless noted. On the procedure:
Growth inhibition of the ACHN human tumor cell line is measured as a screen for anti-cancer activity. Cells are grown in 96 well plates and exposed to the test compound for 48 hours. Compounds are tested at a single concentration, which is 10^-5 M for most compounds. The reported endpoint is percent growth (GI% or GIPRCNT), where numbers from 0 - 100% represent growth inhibition, and numbers from -100% - 0 represent cell death. For example, a value of 40 represents 60% growth inhibition. A value of 0 means no net growth occurred over the course of the experiment. A value of -40 indicates 40% of cells at the beginning of the experiment died by the end of the experiment. A value of -100 means all cells are dead at the end of the experiment.
NCI-60 Human Tumor Cell Lines Screen was performed using the standard one-dose NCI protocol, which is described in more detail at https://dtp.cancer.gov/discovery_development/nci-60/default.htm.
Compounds with GIPRCNT values below 10 were considered active. Activity score was based on GIPRCNT using the following formula: […]
Score is 0 for GIPRCNT values of 100 or above, 50 for GIPRCNT values of 0, and 100 for GIPRCNT values of -100.
With `C=C1C(=O)O[C@H]2[C@H]1CC/C(COC(=O)NCC(=O)Nc1ccc(OC)c(C(N)=O)c1O)=C\CC[C@@]1(C)O[C@@H]21`, the growth was 75.3% (inactive).
With `COc1ccc(/C=C/C(=O)Nc2ncnc3nc[nH]c23)cc1` the figure was 111% (inactive); with `Nc1c(C(=O)Nc2cccc3ccccc23)sc2nc3c(cc12)COCC3`, 62.5% (inactive); with `CSc1nc(-c2ccco2)c2c(N)[nH]nc2n1`, 101% (inactive).
With `COC(=O)c1oc2c(C(=O)/C=C/c3ccc(OC)cc3)c(OCCCN3CCCCC3)ccc2c1C` the figure was 28% (inactive).
Regarding `Cc1nccc2c3ccc(OCc4cn(-c5ccccc5)nn4)cc3n(CCCc3ccccc3)c12`, the growth was 72% (inactive).
As to `Nc1c(C(=O)Nc2ccccn2)sc2nc3c(cc12)CCCCCC3`, the growth is 36.1% (inactive).
As to `C=C(C)[C@@H]1CC[C@]2(C(=O)OCCOCCOCC[P+](c3ccccc3)(c3ccccc3)c3ccccc3)CC[C@]3(C)[C@H](CC[C@@H]4[C@@]5(C)CC[C@H](C)C(C)(C)[C@@H]5CC[C@]43C)[C@@H]12`, the growth was -92.6% (active).
With `C(=C\c1cn(-c2ccccc2)nc1-c1ccccc1)/c1nnc(-c2c[nH]c3ccccc23)o1` the figure was 40% (inactive); with `OCCNc1nc(NCCO)nc(Nc2ccc(C3=NN(c4cc(Cl)cc(Cl)c4)C(c4ccc(Cl)cc4)C3)cc2)n1` (stereo not given), 50.8% (inactive); with `O=C(C[n+]1cccc2cc(Cl)ccc21)c1ccc2c(c1)CCCC2`, 86.2% (inactive).
With `O=C1CCC23OC(c4ccccc4N12)C(O)C(O)C3O` (stereo not given) the figure was 109% (inactive); with `Cc1c(Cl)cccc1NC(=O)c1sc2nc3c(cc2c1N)COCC3`, 44.2% (inactive); with `CC[C@H](Nc1ncnc2nc[nH]c12)c1nc2cccc(CC(=O)c3ccc(C(=O)NO)cc3)c2c(=O)n1-c1ccccc1`, 102% (inactive).
As for `O=[N+]([O-])c1cccc(CN(Cc2cccc([N+](=O)[O-])c2O)c2ccccc2)c1O`, the growth was 74.6% (inactive).
With `C/C(=C\c1cnc(C)s1)[C@@H]1C[C@@H]2O[C@@H]2CCC[C@H](C)[C@H](O)[C@@H](C)C(=O)C(C)(C)[C@@H](O)CC(=O)O1` the figure was 52.8% (inactive).
With `CN(C)CCCn1c2c(c3cc(-c4cccc(S(N)(=O)=O)c4)ccc3c1=O)C(=O)c1ccccc1-2` the figure was 57.2% (inactive); with `O=C(Nc1nccs1)c1noc2ccccc12`, 96.9% (inactive).
With `NC[C@@H]1CCN(c2cc3c(cc2F)c(=O)n(N)c(=O)n3Cc2ccc(-c3ccccc3)cc2)C1` the figure was 95.3% (inactive); with `COc1cc(C)ccc1Oc1nc(Nc2ccc(N3CCOCC3)cc2)ncc1N=Cc1cc(C(F)(F)F)cc(C(F)(F)F)c1`, 56.3% (inactive).
Take `COc1ccc(-c2cc(-c3nnc(SCC(=O)Nc4ccc(/C(C)=N\O)cc4)o3)c3ccccc3n2)cc1`: the growth is 117% (inactive).
With `O=C(Nc1cccc(-c2cccc(F)c2)c1)C1CCN(Cc2cccc3cccnc23)CC1` the figure was 65.5% (inactive); with `O=C(/C(=C/c1ccc([N+](=O)[O-])cc1)SCc1ccccc1)c1ccc(Cl)cc1`, 76.5% (inactive); with `O=c1c2ccccc2n(CC(O)CN2CCCC2)c2c(Br)cccc12` (stereo not given), 108% (inactive).
With `O=C1[C@@H](OS(=O)(=O)CC(F)(F)F)[C@H](c2ccc(F)cn2)N1c1cc2c3ccccc3ccc2c2ccccc12` the figure was 76.3% (inactive).
With `CCCCc1n(Cc2ccc3ccccc3n2)cc[n+]1Cc1ccc2ccccc2c1` the figure was 61.2% (inactive); with `C=CCn1c(SCC(=O)Nc2ccc(C(=O)/C=C/c3cc(OC)c(OC)c(OC)c3)cc2)nnc1-c1ccc(Cl)cc1`, 37.4% (inactive).
Regarding `Cc1ccc(C2CC(c3ccc(Nc4nc(NCCO)nc(NCCO)n4)cc3)=NN2c2ccc(Cl)cc2)cc1` (stereo not given), the growth was 52.2% (inactive).
With `COc1cc(C(=O)Nc2cc(OC)c3ccn(C)c3c2)cc2c1C[C@]1(C)CC[C@@H](O)C(C)(C)[C@H]1O2` the figure was 18% (inactive); with `CCOC(=O)CC[C@H](NC(=O)c1ccc(NC)c2ccccc12)C(=O)OCC`, 98.8% (inactive); with `CCCn1c(N)c(C(N)=O)sc1=S`, 93.9% (inactive).
Turning to `N#Cc1c(-c2ccc(F)cc2)nc(N/N=C/c2cccc(O)c2)nc1N1CCOCC1`, the growth was 66.9% (inactive).
With `CC1(C)CC[C@]2(c3nnc(-c4ccncc4)o3)CC[C@]3(C)C(=CC[C@@H]4[C@@]5(C)CCC(=O)C(C)(C)[C@@H]5CC[C@]43C)[C@@H]2C1` the figure was 88.7% (inactive).
With `CC(C)(C#N)c1cc(F)cc(C(=O)Nc2cc(Nc3ncccc3-c3ncnc4nc[nH]c34)ccc2F)c1` the figure was 38.5% (inactive); with `COc1cc(/C=C/C(=O)/C=C/c2cc3ccc(Cl)cc3[nH]c2=O)ccc1O`, 64.8% (inactive); with `CCCCn1c2cc(OCc3cn(-c4ccc(Cl)cc4)nn3)ccc2c2ccnc(C)c21`, -47.5% (active).
With `O=[N+]([O-])c1ccc(N=Nc2c(O)c(N=Nc3cc([N+](=O)[O-])cc([N+](=O)[O-])c3O)cc(N=Nc3cc(S(=O)(=O)O)cc4cc(S(=O)(=O)O)cc(O)c34)c2O)cc1` the figure was 101% (inactive); with `O=C(CCCCCCCCC(=O)Nc1cccc(C2=NCCN2)c1)Nc1cccc(C2=NCCN2)c1`, 112% (inactive); with `C#CCOC(=O)[C@]1(C)CCC[C@]2(C)[C@H]3C[C@H]4C(C(C)C)=C[C@]3(CC[C@H]21)[C@@H]1C(=O)CCC(=O)[C@@H]14`, 93.5% (inactive).
For `O=C(Nc1cc(=O)[nH]c(=O)[nH]1)C(Cl)Cl`, the growth was 111% (inactive).
